We go through 10 targets from the supplement of paper PMC10849652.

What all share (assay): log2 fold change, soluble protein after heating vs DMSO (PISA); higher = thermal stabilisation; K562 lysate, 10 uM; active = over 0.2 and 3.5 SD of the protein, either way, in both replicates (recomputed)
Compound in one assay: O=C(CCCCCCC(=O)Nc1ccccc1)NO [vorinostat]
The gist of the method:
(§1)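 Pellets of K562 cells were dounce-homogenised in PBS pH 7.4 with 1 mM MgCl2, and the crude extract was held at 1 mg/mL protein for a 30 min treatment with 10 μM compound. Aliquots were heated for 3 min over 48°C-58°C and pooled before NP-40 was added to 0.5% at 4°C. The supernatant from 21,000xg for 90 min was quantified by TMTpro 16plex LC-MS/MS with channel sums equalised. Values are reported from duplicates as log-two fold change in thermal stability relative to solvent controls.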

Compound in a further assay: O=C(O)c1ccc2c(c1)nc(Nc1cccc(Cl)c1)c1ccncc12 [silmitasertib]
Put shortly:
as §1

Compound in assay [1]: O=C1NC(=O)C(c2cnc3ccccn23)=C1c1cn2c3c(cc(F)cc13)CN(C(=O)N1CCCCC1)CC2
Put shortly:
as §1

Compound in a further assay: c1cn2cc(-c3ccc4cn[nH]c4c3)nc(Nc3ccc(N4CCOCC4)cc3)c2n1 [entospletinib]
The gist of the method:
as §1

Compound in assay [2]: NCC(=O)Nc1ccc(-n2nc(C(F)(F)F)cc2-c2ccc3c(ccc4ccccc43)c2)cc1
The gist of the method:
as §1

Of roughly 8,800 targets only a part is listed; those with a hit were picked by preference. About 0.5% of all pairs of compound and target were hits. Unmarked numbers belong to inactive results.

Chain of UniProt O00161 (O00161 whole entry, looked up): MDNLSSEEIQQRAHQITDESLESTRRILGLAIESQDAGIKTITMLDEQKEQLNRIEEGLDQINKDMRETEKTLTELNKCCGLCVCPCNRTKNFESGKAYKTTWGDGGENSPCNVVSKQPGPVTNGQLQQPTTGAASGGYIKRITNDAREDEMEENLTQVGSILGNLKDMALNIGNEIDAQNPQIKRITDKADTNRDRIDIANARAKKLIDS
Chain of UniProt O94768 (O94768 whole entry, looked up): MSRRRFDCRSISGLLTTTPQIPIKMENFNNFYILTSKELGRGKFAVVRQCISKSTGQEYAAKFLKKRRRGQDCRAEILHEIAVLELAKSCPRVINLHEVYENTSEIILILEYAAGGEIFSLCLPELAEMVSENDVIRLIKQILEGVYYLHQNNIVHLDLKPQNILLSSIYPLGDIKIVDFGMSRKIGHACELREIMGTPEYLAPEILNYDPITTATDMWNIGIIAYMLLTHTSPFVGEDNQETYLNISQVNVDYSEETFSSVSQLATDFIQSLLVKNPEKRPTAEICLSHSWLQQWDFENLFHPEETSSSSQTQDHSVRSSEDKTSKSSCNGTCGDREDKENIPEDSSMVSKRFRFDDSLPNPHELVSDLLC
Chain of UniProt Q15527 (Q15527 whole entry, looked up): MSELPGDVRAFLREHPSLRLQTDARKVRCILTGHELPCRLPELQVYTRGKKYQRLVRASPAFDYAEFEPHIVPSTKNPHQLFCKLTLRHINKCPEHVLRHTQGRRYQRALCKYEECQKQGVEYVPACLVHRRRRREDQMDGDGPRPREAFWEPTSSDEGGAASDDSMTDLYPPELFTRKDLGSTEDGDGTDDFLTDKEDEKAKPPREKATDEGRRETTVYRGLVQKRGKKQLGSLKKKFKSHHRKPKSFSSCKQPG
Chain of UniProt Q9NYA1 (Q9NYA1 whole entry, looked up): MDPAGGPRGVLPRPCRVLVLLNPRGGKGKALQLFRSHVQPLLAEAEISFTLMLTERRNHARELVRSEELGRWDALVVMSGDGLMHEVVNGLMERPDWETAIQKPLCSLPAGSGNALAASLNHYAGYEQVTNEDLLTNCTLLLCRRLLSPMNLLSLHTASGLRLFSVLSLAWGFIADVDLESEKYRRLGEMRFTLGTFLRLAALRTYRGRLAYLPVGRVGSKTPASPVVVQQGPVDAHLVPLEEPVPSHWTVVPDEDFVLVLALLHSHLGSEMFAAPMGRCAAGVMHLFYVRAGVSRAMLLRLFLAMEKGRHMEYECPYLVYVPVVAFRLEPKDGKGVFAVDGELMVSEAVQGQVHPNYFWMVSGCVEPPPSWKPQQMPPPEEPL
Chain of UniProt P10124 (P10124 whole entry, looked up): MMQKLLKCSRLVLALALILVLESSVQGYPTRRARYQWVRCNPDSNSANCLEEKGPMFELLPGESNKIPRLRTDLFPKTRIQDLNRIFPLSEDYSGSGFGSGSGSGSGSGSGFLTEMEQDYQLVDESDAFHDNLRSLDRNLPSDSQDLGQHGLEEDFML
Chain of UniProt Q15506 (Q15506 whole entry, looked up): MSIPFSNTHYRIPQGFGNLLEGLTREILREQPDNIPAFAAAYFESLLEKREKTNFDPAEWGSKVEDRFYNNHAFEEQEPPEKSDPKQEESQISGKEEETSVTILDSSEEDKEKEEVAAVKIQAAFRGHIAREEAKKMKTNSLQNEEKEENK
Chain of UniProt O95149 (O95149 whole entry, looked up): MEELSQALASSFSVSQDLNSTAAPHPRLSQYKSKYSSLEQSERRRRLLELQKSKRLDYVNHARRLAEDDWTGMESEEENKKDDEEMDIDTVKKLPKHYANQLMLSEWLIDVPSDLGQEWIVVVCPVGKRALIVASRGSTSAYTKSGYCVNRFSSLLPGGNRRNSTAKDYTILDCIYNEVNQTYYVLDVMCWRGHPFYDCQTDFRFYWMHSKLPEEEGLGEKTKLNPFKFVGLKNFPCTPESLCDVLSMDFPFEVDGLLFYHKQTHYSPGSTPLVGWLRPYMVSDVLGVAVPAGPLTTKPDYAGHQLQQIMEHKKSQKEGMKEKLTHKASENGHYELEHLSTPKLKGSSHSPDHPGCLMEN
Chain of UniProt Q15544 (Q15544 whole entry, looked up): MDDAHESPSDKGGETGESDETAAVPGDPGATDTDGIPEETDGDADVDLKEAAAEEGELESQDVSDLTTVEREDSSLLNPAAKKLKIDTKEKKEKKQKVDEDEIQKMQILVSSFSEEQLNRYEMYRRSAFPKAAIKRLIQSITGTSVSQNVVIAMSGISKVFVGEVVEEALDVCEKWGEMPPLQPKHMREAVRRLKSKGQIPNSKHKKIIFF
Chain of UniProt Q9UHW9 (Q9UHW9 whole entry, looked up): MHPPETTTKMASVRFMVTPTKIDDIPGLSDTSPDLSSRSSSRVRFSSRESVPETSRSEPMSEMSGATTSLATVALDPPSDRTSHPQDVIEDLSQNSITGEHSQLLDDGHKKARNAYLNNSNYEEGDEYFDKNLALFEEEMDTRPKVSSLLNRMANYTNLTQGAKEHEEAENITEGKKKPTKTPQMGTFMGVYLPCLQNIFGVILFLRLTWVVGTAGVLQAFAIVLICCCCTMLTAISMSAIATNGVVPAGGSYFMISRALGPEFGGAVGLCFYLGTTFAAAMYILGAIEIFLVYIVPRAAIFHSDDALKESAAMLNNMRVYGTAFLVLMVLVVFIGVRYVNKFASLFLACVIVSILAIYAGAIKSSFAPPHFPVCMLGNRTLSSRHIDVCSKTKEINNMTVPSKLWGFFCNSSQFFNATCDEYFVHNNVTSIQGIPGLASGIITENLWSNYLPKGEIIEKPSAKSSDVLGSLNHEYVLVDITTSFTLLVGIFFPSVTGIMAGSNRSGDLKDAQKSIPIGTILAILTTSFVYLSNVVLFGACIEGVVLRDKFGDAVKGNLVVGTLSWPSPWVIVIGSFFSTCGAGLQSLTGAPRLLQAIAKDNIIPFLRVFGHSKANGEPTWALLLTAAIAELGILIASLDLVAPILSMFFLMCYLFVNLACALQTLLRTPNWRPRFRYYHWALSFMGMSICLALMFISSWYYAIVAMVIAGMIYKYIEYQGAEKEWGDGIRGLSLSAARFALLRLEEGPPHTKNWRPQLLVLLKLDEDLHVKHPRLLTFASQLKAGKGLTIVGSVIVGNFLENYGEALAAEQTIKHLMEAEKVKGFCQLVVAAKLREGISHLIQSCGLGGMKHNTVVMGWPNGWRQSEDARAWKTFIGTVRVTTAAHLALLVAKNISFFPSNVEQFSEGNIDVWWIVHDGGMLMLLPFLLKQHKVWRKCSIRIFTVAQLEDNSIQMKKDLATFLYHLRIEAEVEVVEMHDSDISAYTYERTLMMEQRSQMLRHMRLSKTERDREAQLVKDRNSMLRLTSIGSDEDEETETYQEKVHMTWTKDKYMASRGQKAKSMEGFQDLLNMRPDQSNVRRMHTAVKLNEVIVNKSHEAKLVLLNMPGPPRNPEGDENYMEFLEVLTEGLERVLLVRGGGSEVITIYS
Chain of UniProt Q9P289 (Q9P289 whole entry, looked up): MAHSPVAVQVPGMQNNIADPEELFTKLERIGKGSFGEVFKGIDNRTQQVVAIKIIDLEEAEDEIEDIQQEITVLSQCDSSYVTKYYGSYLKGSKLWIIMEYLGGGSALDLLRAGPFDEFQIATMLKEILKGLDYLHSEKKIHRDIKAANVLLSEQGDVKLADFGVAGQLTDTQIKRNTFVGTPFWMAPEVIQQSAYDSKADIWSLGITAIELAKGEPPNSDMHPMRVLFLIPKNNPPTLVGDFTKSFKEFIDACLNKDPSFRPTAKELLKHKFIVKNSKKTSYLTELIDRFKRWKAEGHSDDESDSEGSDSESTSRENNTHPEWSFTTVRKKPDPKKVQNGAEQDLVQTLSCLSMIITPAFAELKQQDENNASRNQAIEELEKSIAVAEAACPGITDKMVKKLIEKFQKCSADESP

As to SLC12A6 isoform 2 (UniProt Q9UHW9), the log2 fold change with vorinostat was 0.17; with silmitasertib, -0.03; in assay [1], -0.064; in the assay with entospletinib, -0.114.
Turning to STK17B (UniProt O94768), the results for the log2 fold change (with vorinostat; in the assay with silmitasertib; in assay [1]) were -0.221, 0.807 (active) and 0.052, respectively.
For SRGN (UniProt P10124), the log2 fold change in assay [2] is -0.073; with vorinostat, 0.132; with silmitasertib it was -0.123; in assay [1] it was -0.087; in the assay with entospletinib it was -0.013.
With SNUPN (UniProt O95149), the log2 fold change in assay [2] is -0.076; with vorinostat, -0.037; in the assay with silmitasertib, 0.142; in assay [1], -0.043; with entospletinib, -0.066.
With TAF11 (UniProt Q15544), the log2 fold change was -0.005 in assay [2], 0.05 in assay [1] and -0.073 with entospletinib.
SPHK1 isoform 2 (UniProt Q9NYA1): the log2 fold change in assay [2] is 0.091; with vorinostat, -0.408; with silmitasertib, 0.089; in assay [1], -0.167; in the assay with entospletinib it was 0.032.
For SURF2 (UniProt Q15527), the values for the log2 fold change (in assay [2]; in assay [1]; in the assay with entospletinib) were -0.01, 0.04 and 0.049, respectively.
As for STK26 isoform 3 (UniProt Q9P289), the log2 fold change in assay [1] was 0.014; with entospletinib it was 0.116.
On to SPA17 (UniProt Q15506), for which the results for the log2 fold change (in assay [2]; in assay [1]; with entospletinib) were 0.049, 0.022 and -0.025, respectively.
For SNAP23 isoform 2 (UniProt O00161), the log2 fold change is 0.146 in assay [2], -0.85 (active) in the assay with vorinostat, -0.028 with silmitasertib and -0.329 with entospletinib.
